# Assay outcomes from PubChem.
# Shown are actives, neighbours in structure and some others; about 27% of the full set was active somewhere.
# CYP2C19 activ = activators of human cytochrome P450 2C19; recombinant CYP2C19, luciferin-H EGE luminescence; hits give high values; 0 = fully inhibited enzyme, 1 = untreated enzyme; 96,000 tested, under 10 active; activation factor at 5 µM; AID 1025; P33261;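 active = activation factor of at least 2 at 5 µM in the primary screen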;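 also: 0 = wells with 2.5 mM tranylcypromine and 1 = vehicle-only wells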
# CYP2C9 activ = activators of human CYP2C9; activation factor at 5 µM; 96,000 tested, 1.4% active; recombinant CYP2C9, luciferin-H conversion, luminescence; hits give high values; factor 1 = untreated enzyme, 0 = blocked; P11712;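 active = activation factor of 2 or more for CYP2C9 at a 5 µM dose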;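 also: 0 = sulfaphenazole-blocked wells and 1 = vehicle-only wells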
# sEH activator = activators of human soluble epoxide hydrolase; P34913; purified human sEH enzymatic activity, activator screen; activation, % at 2 µM; 91,000 tested, 0.04% active; in the data active = activation above about 37%
# Target sequence (P34913 whole entry, looked up): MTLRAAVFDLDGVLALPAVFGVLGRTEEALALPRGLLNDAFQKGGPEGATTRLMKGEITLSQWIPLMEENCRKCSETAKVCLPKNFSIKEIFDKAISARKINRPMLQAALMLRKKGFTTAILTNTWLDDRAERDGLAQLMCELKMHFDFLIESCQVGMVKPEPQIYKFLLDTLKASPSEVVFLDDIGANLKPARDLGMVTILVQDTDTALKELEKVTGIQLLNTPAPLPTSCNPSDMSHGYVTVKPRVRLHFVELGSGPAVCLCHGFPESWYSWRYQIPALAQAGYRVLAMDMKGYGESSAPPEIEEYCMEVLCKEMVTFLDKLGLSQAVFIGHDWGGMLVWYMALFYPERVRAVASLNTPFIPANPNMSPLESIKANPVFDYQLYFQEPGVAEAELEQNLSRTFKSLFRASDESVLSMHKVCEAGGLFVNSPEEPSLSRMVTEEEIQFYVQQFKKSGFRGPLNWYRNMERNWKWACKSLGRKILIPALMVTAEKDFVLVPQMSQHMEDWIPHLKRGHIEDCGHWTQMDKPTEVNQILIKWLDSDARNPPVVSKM
# CYP2C9 inh = human CYP2C9 inhibition; P11712; CYP2C9 Supersomes, luciferin-H conversion, luminescence; inhibition, % at 5 µM; 96,000 tested, 20% active; AID 777;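 active = blocking of liver enzyme CYP2C9 beyond about 50% at 5 µM, limit read from the data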
# sEH inhibitor = soluble epoxide hydrolase (human) inhibition; P34913; recombinant human sEH enzymatic activity assay; 91,000 tested, 0.34% active; inhibition, % at 2 µM; AID 707; in the data active = inhibition above about 80%
# CYP2C19 inh = human CYP2C19 inhibition; 96,000 tested, 21% active; P33261; CYP2C19 Supersomes, luciferin-H EGE luminescence, 30 min; AID 778; inhibition, % at 5 µM;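 active = CYP2C19 inhibition above a set limit at 5 µM in the primary screen, cut at about 50% in these data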;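 also: plate controls were negative control wells for no effect and 2.5 mM tranylcypromine positive control for full effect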
# * = called active by the depositor; x = no result shown.
SMILES,CYP2C19 activ,CYP2C9 activ,sEH activator,CYP2C9 inh,sEH inhibitor,CYP2C19 inh
Cn1c(C(=O)N2CCCC(C(=O)NCc3cccs3)C2)cc2sccc21 (stereo unspecified),0.8,1.7,-9,-73,10,25
O=C(c1ccc(CN2CCOCC2)cc1)N1CCN(Cc2ccccc2)CC1,0.9,0.9,-14,7,15,9
O=C(OCc1ccccc1Cl)c1cccnc1Cl,0.7,1.8,-6,-84,6,29
COc1ccc2nc(NC(=O)CN(C)S(=O)(=O)c3cccs3)sc2c1,0.2,0.4,15,62*,-18,80*
O=C(Cc1ccccc1)N1CCc2ccccc21,0.2,0.7,7,26,-8,82*
COc1ccc(S(=O)(=O)N2CCCC(C(=O)NCc3ccco3)C2)cc1Cl (stereo unspecified),0.7,1.5,-4,-45,3,33
CCCOc1ccc(-c2nc(C#N)c(NCCCn3ccnc3)o2)cc1,x,x,-3,x,4,x
CCOc1ccc(S(=O)(=O)N2CCN(S(=O)(=O)c3ccc(OCC)cc3)C(C)C2)cc1 (stereo unspecified),0.8,0.8,x,22,x,19
CCOC(=O)c1[nH]c(C)c(C(=O)OCC(=O)N(CC)C2CCS(=O)(=O)C2)c1C (stereo unspecified),1.2,0.7,-1,28,-1,-20
CN(C)c1nc(-c2ccccn2)nnc1-c1ccccc1,0.5,0.8,-8,15,7,51*
CCOC(=O)CSC1=NC(=O)/C(=C\c2ccc(Cl)cc2)S1,0.5,0.6,-40,38,42,48
Cc1ccc(C(=O)NCc2ccc(Cl)c(Cl)c2)o1,0.2,0.7,-1,35,1,84*
O=C(NCC(=O)N(Cc1ccccc1)C(C(=O)NC1CCCCC1)c1ccco1)c1ccco1 (stereo unspecified),x,x,9,x,-6,x
Cc1cc2c(c(Sc3ccccc3)n1)C(=O)OC2,0.5,0.7,x,27,x,50*
CC1CN(C(=O)Nc2ccc3snnc3c2)c2ccccc21 (stereo unspecified),0.3,0.2,x,81*,x,71*
CCCCOC(=O)Nc1nnc(-c2ccccc2OC)s1,0.9,4.2*,2,-323,1,13
c1ccc(OCCSc2nc3ccccc3[nH]2)cc1,x,x,9,x,-6,x
CN(Cc1nc(-c2cccnc2)no1)S(=O)(=O)c1ccccc1,0.3,0.9,4,15,-10,74*
CCCCOC(=O)Nc1cc(C)c(Cl)cc1OC,0.9,0.8,-7,23,7,8
CCOC(=O)/C(C#N)=C/c1ccc(OCC(=O)Nc2ccc(OC)cc2)c(OC)c1,0.5,0.4,x,59*,x,49
O=C(NCCOC(=O)c1ccc(C(=O)OCCNC(=O)c2ccccc2)o1)c1ccccc1,0.6,0.2,4,83*,-5,36
COC(=O)CNc1nc(-c2ccncc2)nc2ccccc12,0.4,0.2,-5,84*,6,56*
CCOC(=O)C(=Cc1ccc(-c2ccsc2C(=O)OC)o1)C(=O)OCC,0.7,0.5,1,50*,-2,34
Cc1c([N+](=O)[O-])cc(C(=O)Oc2ccc(Br)cc2C(=S)N2CCCCC2)cc1[N+](=O)[O-],0.5,0.7,-8,33,5,54*
CCOC(=O)c1c(C)oc2c(F)c(F)c(F)c(F)c2c1=O,1,1,-10,2,7,4
SMILES,CYP2C19 activ,CYP2C9 activ,sEH activator,CYP2C9 inh,sEH inhibitor,CYP2C19 inh
Cc1c(C(=O)OCC(C)C)[nH]c2c1C(=O)CC(c1ccco1)C2 (stereo unspecified),0.9,0.6,-2,38,2,10
O=C(Nc1ccc2c(c1)OCO2)C1CCCN(c2nc3ccccc3s2)C1 (stereo unspecified),0.5,0.5,-58,54*,58,48
CCOC(=O)C1CCCN(S(=O)(=O)c2ccccc2)C1 (stereo unspecified),0.7,0.9,12,5,-10,33
CC(C)N1C(=O)CCC1C(=O)NC1CCCC1 (stereo unspecified),1,0.8,x,22,x,-2
CC(C)CNC(=O)CSc1nnc(-c2cccc(S(=O)(=O)N3CCCCC3)c2)o1,0.7,0.5,-62,45,62,26
CCOC(=O)C1=C(NC#N)OC(C)=C(C)C1c1ccc(O)cc1 (stereo unspecified),0,0.3,-18,70*,17,96*
C=CCn1c(SCC(=O)NC2CCCCC2)nnc1C1CCCCC1,1,1,1,3,1,0
CCC(Sc1nccn1C)C(=O)Nc1nnc(C)s1 (stereo unspecified),1.2,1.1,-4,-12,3,-16
O=C(CCCn1c(=O)c2sccc2n(Cc2ccc(F)cc2)c1=O)NCc1ccco1,0.2,0.3,0,69*,-1,80*
CC(C)(C)n1nnnc1CN(Cc1ccc(F)cc1)Cc1ccco1,0.1,0.1,-22,87*,25,93*
CC1CCN(S(=O)(=O)c2ccc(Cl)cc2)CC1,0.6,1,5,2,-5,44
COc1ccc2nc(C)cc(SCC(=O)N/N=C/c3cccc4ccccc34)c2c1,1,0.5,-29,54*,26,1
Cc1ccc(S(=O)(=O)Nc2cc(NC(=O)CN3CCOCC3)ccc2Cl)cc1,0.7,0.1,-7,86*,7,33
COc1ccccc1NS(=O)(=O)c1ccc2oc(SC3CCOC3=O)nc2c1 (stereo unspecified),0.5,0.6,13,40,-14,53*
COc1ccc(OCCNc2cc(N3CCCCC3)ccc2[N+](=O)[O-])cc1,0.8,0.5,0,49,3,20
CCc1nn(C(C)C(=O)NC(C)CCc2ccco2)c(=O)c2cc3occc3n12 (stereo unspecified),0.4,0.2,x,77*,x,60*
COc1cc(OC)cc(-c2nnc(SCC(=O)N3CCCC3)o2)c1,1,1.2,-2,-22,4,3
C=CCn1c(SCC(C)=O)nnc1-c1cc(-c2ccccc2)sc1N,x,x,3,x,-2,x
COCCCNC(=O)Nc1ccc(F)cc1F,1,1.1,-12,-7,16,0
Cc1cccc(N(CC(=O)N2CCCC2)S(=O)(=O)c2ccccc2)c1,0.4,0.3,-1,73*,2,58*
CC1(C)OC(=O)C(=CNC(Cc2c[nH]c3ccccc23)C(=O)O)C(=O)O1 (stereo unspecified),0.9,0.9,-8,13,8,9
CN(C)c1ccc(-c2nnn(Cc3ccccc3Br)n2)cc1,0,1.4,-5,-36,4,96*
COc1ccc(S(=O)(=O)N(CC(=O)NCc2ccco2)c2ccccc2)cc1OC,0.1,0.9,-7,9,6,91*
Clc1ccc(-c2nnc(CSc3nnc(-c4cccs4)o3)o2)cc1,0.9,0.9,-2,13,5,6
O=C(Nc1ccccc1)N1CCN(c2ccccn2)CC1,0.8,1,-11,2,8,17
COc1cc(C(=O)Oc2c(CN3CCOCC3)cc(Cl)c3cccnc23)cc(OC)c1OC,0.3,0.6,x,37,x,66*
